Results on 40 compounds are retold here after the supplement of paper PMC8975748.

SMILES strings stand for the structures. Counter-ions that a name gives are not always drawn. ± gives the standard deviation of the averaged measurements.

This assay deals with Saccharomyces cerevisiae BY4741 SeMeCo community. In words: mean cell size (pixel area) (pixels); higher = larger cells. The conditions noted are these: 10 µM; 24 h; SM minimal medium. The procedure, abridged:
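Mean cell pixel area per well was determined by automated confocal microscopy with Harmony analysis of paraformaldehyde-fixed cells. The cells, a Saccharomyces cerevisiae BY4741 community of four plasmids that each complement one auxotrophy and carry a fluorescent marker, were incubated for 24 h with drug at a final 10 µM in SM medium in 384-well plates. Numbers are averaged over 3 replicates. Same SeMeCo high-content imaging drug screen: Selleck FDA-approved drugs at 10 µM, 24 h in SM medium, 384-well plates, 3 replicates.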
The compound `C=CN1CCCC1=O.II` [Povidone iodine] showed a mean cell size of 12.5 ± 0.22. Then `O=C(O[C@H]1C[N+]2(CCCOc3ccccc3)CCC1CC2)C(O)(c1cccs1)c1cccs1` [Aclidinium Bromide], with 12.59 ± 0.061. The compound `O=c1[nH]c2ccccc2n1CCCN1CCC(n2c(=O)[nH]c3cc(Cl)ccc32)CC1` [Domperidone] displayed a mean cell size of 12.6 ± 0.23. The same measure for `COc1ccc2c(c1)[C@]13CCCC[C@@H]1[C@H](C2)N(C)CC3` [Dextromethorphan hydrobromide hydrate]: 12.5 ± 0.24; for `CC(NC(C)(C)C)C(=O)c1cccc(Cl)c1` (stereo not given) [Amfebutamone (Bupropion) HCl]: 12.5 ± 0.13.

Compound `C=C(C)[C@H]1Cc2c(ccc3c2O[C@@H]2COc4cc(OC)c(OC)cc4[C@@H]2C3=O)O1` [Rotenone (Barbasco)] displayed a mean cell size of 12.67 ± 0.1.

Compound `C=CC[C@]1(O)CC[C@H]2[C@@H]3CCC4=CC(=O)CCC4=C3C=C[C@@]21C` [Altrenogest] registered a mean cell size of 12.58 ± 0.1. With `COc1ccc(C=O)cc1` [p-Anisaldehyde], the mean cell size is 12.3 ± 0.27. The same measure for `CCN(C)C(=O)Oc1cccc([C@H](C)N(C)C)c1` [Rivastigmine]: 12.7 ± 0.17; for `Cn1cc(C2=C(c3cn(C4CCN(Cc5ccccn5)CC4)c4ccccc34)C(=O)NC2=O)c2ccccc21`: 12.41 ± 0.12; for `C=CCN1C[C@H](C(=O)N(CCCN(C)C)C(=O)NCC)C[C@@H]2c3cccc4[nH]cc(c34)C[C@H]21` [Cabergoline]: 12.2 ± 0.17.

Compound `NCCc1c[nH]c2ccc(O)cc12` [Serotonin HCl] registered a mean cell size of 12.2 ± 0.41.

As for `CCN(C)C(=O)Oc1cccc([C@H](C)N(C)C)c1` [Rivastigmine Tartrate], the mean cell size was determined as 12.38 ± 0.056. Then `CC[C@H]1CN2CC[C@]3(C(=O)Nc4ccccc43)[C@@H]2C[C@@H]1/C(=C\OC)C(=O)OC` [Rhynchophylline], with 12.38 ± 0.1; and `C[CH2][Hg][S]c1ccccc1C(=O)[O-].[Na+]` [Thimerosal], with 12.3 ± 0.52; and `N[C@@H]1C[C@H]1c1ccccc1` [Tranylcypromine (2-PCPA) HCl], with 12.3 ± 0.32. The same measure for `CC(=O)OCC1=C(C(=O)O)N2C(=O)[C@@H](N)[C@H]2SC1` [7-Aminocephalosporanic acid]: 12.28 ± 0.11. Then `CC[C@H]1[C@@H]2C[C@H]3[C@@H]4N(C)c5ccccc5[C@]45C[C@@H]([C@@H]2[C@H]5O)N3[C@@H]1O` [Ajmaline], with 12.1 ± 0.16; and `CNC1CC(N)C(O)C(OC2OC(CO)C(O)C3OC4(OC(C(N)CO)C(O)C(O)C4O)OC23)C1O` (stereo not given) [Hygromycin B], with 11.8 ± 0.24; and `Cc1cc(C(C#N)c2ccc(Cl)cc2)c(Cl)cc1NC(=O)c1cc(I)cc(I)c1O` (stereo not given) [Closantel Sodium], with 12.2 ± 0.24.

`CCCN1C[C@H](CSC)C[C@@H]2c3cccc4[nH]cc(c34)C[C@H]21` [Pergolide Mesylate] showed a mean cell size of 12.4 ± 0.25. Then `COc1ccc2c3c([nH]c2c1)C(C)=NCC3` [Harmaline], with 12.4 ± 0.34; and `Cc1cc(O)ccc1Cl` [Chlorocresol], with 12.6 ± 0.13; and `N#Cc1nn(-c2c(Cl)cc(C(F)(F)F)cc2Cl)c(N)c1[S+]([O-])C(F)(F)F` (stereo not given) [Fipronil], with 12.3 ± 0.2.

With `[O-][n+]1ccccc1[S-].[O-][n+]1ccccc1[S-].[Zn+2]` [Zinc Pyrithione], the mean cell size came to 15.2 ± 0.23.

The compound `COc1ccc(C(CN(C)C)C2(O)CCCCC2)cc1` (stereo not given) [Venlafaxine HCl] had a mean cell size of 12.3 ± 0.27. Then `O=c1cccc2n1C[C@@H]1CNC[C@H]2C1` [Cytisine], with 12.6 ± 0.21.

Compound `CC[N+](C)(CC)CCOC(=O)C(O)(c1ccccc1)c1ccccc1` [Methylbenactyzine Bromide] gave a mean cell size of 12.6 ± 0.34. The same measure for `CCCCCCCCCCCCCCCC[n+]1ccccc1` [Cetylpyridinium Chloride]: 11.2 ± 0.14; for `CC(C)(O)C(Cl)(Cl)Cl` [Chlorobutanol]: 12.5 ± 0.16. The same measure for `COc1cc2c(cc1OC)C1CC(=O)C(CC(C)C)CN1CC2` (stereo not given) [Tetrabenazine (Xenazine)]: 12.62 ± 0.049; for `C[N+]1(C)[C@@H]2C[C@@H](OC(=O)[C@H](CO)c3ccccc3)C[C@H]1[C@@H]1O[C@@H]12` [Methscopolamine]: 12.49 ± 0.031. Turning to `CCOC(=O)Nc1ccc(NCc2ccc(F)cc2)cc1N` [Retigabine 2HCl], the mean cell size was 12.5 ± 0.25. Then `O=C(O[C@H]1C[C@H]2CC[C@@H](C1)[N+]21CCCC1)C(O)(c1ccccc1)c1ccccc1` [Trospium chloride], with 12.5 ± 0.18; and `CCC1=C[C@H]2CN3CCc4c([nH]c5ccccc45)[C@](C(=O)OC)(C2)[C@H]13` [Catharanthine], with 12.5 ± 0.19; and `CN[C@@H]1[C@@H](O)[C@@H](O[C@@H]2[C@@H](O)[C@H](O[C@H]3O[C@H](CN)CC[C@H]3N)[C@@H](N)C[C@H]2N)OC[C@]1(C)O.CN[C@@H]1[C@@H](O)[C@@H](O[C@@H]2[C@@H](O)[C@H](O[C@H]3O[C@H]([C@@H](C)N)CC[C@H]3N)[C@@H](N)C[C@H]2N)OC[C@]1(C)O.CN[C@@H]1[C@@H](O)[C@@H](O[C@@H]2[C@@H](O)[C@H](O[C@H]3O[C@H]([C@@H](C)NC)CC[C@H]3N)[C@@H](N)C[C@H]2N)OC[C@]1(C)O` [Gentamicin Sulfate], with 12.1 ± 0.15.

Regarding `COc1ccc(C(CN(C)C)C2(O)CCCCC2)cc1` (stereo not given) [Venlafaxine], the mean cell size was found to be 12.1 ± 0.091. Compound `Nc1nc(N)nc(NC2CC2)n1` [Cyromazine] registered a mean cell size of 12.46 ± 0.1. The same measure for `C[N+]12CCC(CC1)C(OC(=O)C(O)(c1ccccc1)c1ccccc1)C2` (stereo not given) [Clidinium Bromide]: 12.4 ± 0.13; for `C#C[C@]1(O)C=C[C@H]2[C@@H]3CCC4=CC(=O)CC[C@@H]4[C@H]3CC[C@@]21CC` [Gestodene]: 12.5 ± 0.17.
